From PubChem
TCR activator – Activators of T cell receptors: qHTS campaign; primary human leukocytes, anti-CD3, IL-2 HTRF, 48 h; Potency, µM (series often up to 9.22 µM), for inactives: at the highest dose activation of IL-2 secretion, actives largely listed as activators; 330,000 tested, under 10 active; AID 504894, 2011; further: % of control where 0% means no effect
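Primary human leukocytes receive a-CD3 beads and test compound and are incubated 48 hr. Secreted IL-2 is then assayed by HTRF, measuring 665nm acceptor emission after 320nm excitation of the europium donor.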
Lamin A splicing – qHTS Assay for Modulators of Lamin A Splicing; HeLa LMNA splicing GFP/RFP minigene ratio, 48 h; Potency, µM (titrated, usually from 46.1 µM), without a hit: at the highest dose ratio change, negative = inhibition, usual class: inhibitors; 200,000 tested, 0.01% active; AID 1487, 2009; active means well fitted inhibition curve with a large enough effect in the signal ratio, with a control signal flat, not every such curve was filed as active; inconclusive means small, poorly fitted or top-dose-only effect, or effect the other way, or a change in a side signal; the % refers to the signal ratio; further: potency means the concentration at half of the fitted maximal effect; on the % scale 0 is the no-effect control and ±100 the full control effect
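S3 HeLa cells stably expressing lamin A-EGFP splicing minigene plus DsRed2, 600 cells/well, 48 h compound exposure at 37C. Laser-scanning cytometry; analysed as GFP (500-530 nm)/RFP (575-640 nm) total intensity ratio; 0.5% DMSO vehicle.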
Luc counter – Counterscreen for Luciferase (Kinase-Glo TM) Inhibition; Luciferin 4-monooxygenase (Photuris pensylvanica), Q27757; Kinase-Glo luciferase, ATP luminescence, 8 min; Potency, µM (titrated, usually from 38.3 µM), for the others: top-dose activity change, negative = inhibition, actives largely listed as inhibitors; 200,000 tested, 0.28% active; further: potency means the concentration at half of the fitted maximal effect; on the % scale 0 is the no-effect control and ±100 the full control effect; nearly all actives have a fitted effect of over 60% in size
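Recombinant Kinase-Glo luciferase, 10 uM ATP (linear range), luciferin; imidazole pH 7.2 / KCl / MgCl2 / Tween / BSA buffer; 8 min RT; luminescence.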
IMPase Li inh – qHTS Assay for Identifying the Cell-Membrane Permeable IMPase Inhibitors: Potentiation with Lithium. AID 1457, 2008. CHO-M1 cells, IP1 TR-FRET (IP-One), carbachol + lithium. Potency, µM (highest dose often 59.4 µM), for inactives: at the top dose activity, negative = IMPase inhibition, actives largely listed as inhibitors. 210,000 tested, 0.35% active;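 further: IP1 builds up when IMPase is blocked and the TR-FRET signal falls; potency means the concentration at half of the fitted maximal effect; plate controls were basal vehicle for no effect and high inhibitor control for full effect; nearly all actives have a fitted effect of over 50% in size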
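IP1 accumulation measured by competitive TR-FRET in lysed CHO-M1 cells after 30 min compound exposure at 37C, with a small lithium addition to potentiate weak responses. Hill-equation AC50 from ratio and donor-channel data.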
Starred values were filed as active, the others as inactive; ? = inconclusive; . = no result shown; ! = a repeat was not active; [ ] = another dose, or the depositor's remark. Rows were chosen to be rich in hits. Some 0.34% of all compounds tested hit in one or more screens of this group. Unless noted, the call rests on the fitted dose curve; in most records, active means well fitted curve in the direction sought with a large enough effect; inconclusive means small, poorly fitted or top-dose-only effect, or another doubt; inactive means no such curve, though single readings can be large; an effect the other way counts as inactive or inconclusive.

SMILES	TCR activator	Lamin A splicing	Luc counter	IMPase Li inh
O=C(Nc1ccccn1)c1cc2ccccc2o1	0.6%[46.1 µM]	-4.1%	8.91µM*	-2.1%
Cc1cc2c(C)ccc(C)c2nc1SCC(=O)c1cccs1	8.2%	5.0%	1.3%	28.0%[38.3 µM]
O=C(Nc1ccc(N2CCCC2)cc1)c1cccc(F)c1	0.1%	8.7%	?	38.8%[38.3 µM]
CC1CN(c2ncnc3c2oc2ccccc23)CC(C)O1 (stereo not drawn)	-6.0%	-0.1%	-1.7%	8.3%[38.3 µM]
COc1ccccc1N1C(=O)C2C(C(=O)c3ccccc3)=NN(c3ccccc3OC)C2C1=O (stereo not drawn)	-7.5%	.	.	.
O=C(Nc1ccsc1C(=O)NC1CCCCC1)c1ccc(F)cc1	-6.8%	10.6%	-0.6%	28.2µM*
COc1ccc(OCc2n(CC(=O)OC3CC(C)CCC3C(C)C)c3ccccc3[n+]2C)cc1 (stereo not drawn)	5.4%	.	.	.
CC(=O)c1sc(NC(=O)c2ccccc2F)nc1C	-2.6%	-11.9%	10µM*	-1.9%[38.3 µM]
COc1ccc(/C=N/Nc2ncccc2[N+](=O)[O-])c(OC)c1	-1.1%	.	11.2µM*	20.4%
Cc1ccn2cc(-c3cc4ccccc4oc3=O)nc2c1	-4.9%	.	10µM*	-3.9%
NC(=O)c1ccccc1N/C=C/C(=O)c1ccccc1	1.9%	9.4%	11.2µM*	15.1%[38.3 µM]
COc1cc2cc(Br)cc(Br)c2nc1C	-28.6%	18.9%	-0.3%	12.6µM*
Cc1cccc(NC(=O)c2sc3nc(-c4ccc(F)cc4)cn3c2C)n1	-6.5%	2.4%	-0.6%	14.1µM*
Cc1ccc(-c2c(C(=O)Nc3ccccc3C)c(C)[nH]c(=S)c2C#N)o1	1.7%	.	-0.1%	11.2µM*
CCOc1ccc(OCC)c(NC(=O)c2[nH]c(C)c(C(C)=O)c2C)c1	3.6%	-1.0%	-5.4%	7.08µM*
CCc1nnc(NC(=O)CSc2nc3cc4c(cc3cc2CC)OCCO4)s1	.	1.9%	2.1%	-20.5%[38.3 µM]
CSc1nnc(CSc2cc(C)nc(N(C)C)n2)o1	-1.7%[46.1 µM]	4.3%	-1.8%	9.0%
CC(=O)Cn1ncc(Br)c(Br)c1=O	.	.	-2.6%	-20.8%
Nc1nc(COC(=O)C2CCN(C(=O)c3ccc(Cl)cc3)CC2)nc(Nc2ccccc2)n1	-1.5%	.	.	.
COc1ccc(S(=O)(=O)Nc2ccccc2SC)cc1C	-8.7%	7.3%	4.3%	11.2µM*
O=c1c(O)c(-c2ccc(O)cc2)oc2cc(O)ccc12	.	.	0.0%	-18.7%
CCNC(=S)N/N=C/c1sc(N2CCCCC2)nc1-c1cccs1	0.0%[46.1 µM]	15.9%	11.2µM*	-0.7%
CCN(CC)c1nn2c(=O)c(C(=O)NCc3cccc(OC)c3OC)cnc2s1	.	12.7%[46 µM]	.	.
CC1CN(S(=O)(=O)c2ccc(Cl)c(C(F)(F)F)c2)CC(C)O1 (stereo not drawn)	.	-5.0%	4.8%	10µM*
COC(=O)c1ccccc1N/C=C/C(=O)c1ccc(Br)cc1	-2.8%[46.1 µM]	-18.8%	-5.6%	11.4%
SMILES	TCR activator	Lamin A splicing	Luc counter	IMPase Li inh
Nc1ccc2nc(-c3ccccn3)[nH]c2c1	-26.6%[46.1 µM]	?	11.2µM*	13.5%
CC1CCN(C(=O)CSc2nc3ccccc3s2)CC1	1.7%	0.9%	14.3%	-6.4%[38.3 µM]
O=C(Nc1ccc2c(c1)OCO2)c1cccs1	-8.1%	1.8%	8.91µM*	-5.8%[38.3 µM]
O=C(Nc1ccc(Cl)cc1)Nc1ccccc1C(=O)O	-13.4%	.	12.6µM*	-3.8%
CN(C)c1cccc(C(=O)NNC(=O)CSc2ccccc2)c1	0.2%	.	.	.
COc1cc2cnncc2cc1OC	-8.8%[46.1 µM]	-3.1%	1.3%	6.1%
Cc1nc2c(C(=O)NCCC(C)C)cnn2c(C)c1Cc1c(F)cccc1Cl	.	11.4%[46 µM]	.	.
Cc1ccccc1S(=O)(=O)Nc1nc2ccccc2nc1Cl	-2.4%	?	4.1%	3.55µM*
O=C(CC(=O)N/N=C/c1c(Cl)cccc1Cl)NCc1cccnc1	-1.3%	.	.	.
Cc1cccc(NC(=O)c2sc3nc(-c4ccccc4)cn3c2C)n1	5.0%	-1.6%	5.3%	7.5%
Cc1cc2cc3c(cc2nc1SCC(=O)Nc1nc(C)c(C)s1)OCO3	0.7%	0.3%	3.5%	8.91µM*
Cn1ncc(N=Cc2ccc([N+](=O)[O-])cc2)c1C(=O)Nc1ccccc1	0.1%	.	.	8.3%
CCOc1ccc(-c2ccc(SCC(=O)Nc3nnc(CC)s3)nn2)cc1	-2.3%	?	-0.1%	-12.4%
CCc1ccc(NC(=O)CSc2nc3cc(C(=O)OC)ccc3c(=O)n2CC2CCCO2)cc1 (stereo not drawn)	1.8%	4.4%	-4.2%	14.1µM*
N/C(=N/OC(=O)c1ccccc1F)c1nonc1N	-4.7%	.	11.2µM*	3.6%
COc1cc2c(cc1NC(=O)c1cc(-c3ccccn3)nc3ccccc13)oc1ccccc12	5.3%[46.1 µM]	-3.9%	-1.7%	-4.0%
Cc1[nH]n(-c2ccc([N+](=O)[O-])cc2)c(=O)c1C=NCCc1ccc(S(N)(=O)=O)cc1	5.2%	.	-8.7%	6.0%
CC1CCCN(C(=O)CSc2cnc3ccccc3n2)C1 (stereo not drawn)	-6.1%	6.5%	-1.7%	3.16µM*
CC(C)[C@H](NC(=O)c1ccccc1Cl)C(=O)OCc1cc(=O)n2cc(Br)ccc2n1	0.4%	.	7.6%	11.2µM*
O=C(Nc1ccc2oc(=O)ccc2c1)c1cc2ccccc2o1	-4.1%[46.1 µM]	-13.0%	-3.8%	11.6%
O=C(OCC(=O)N1CCCCC1)c1ccc2c(c1)C(=O)N(Cc1ccco1)C2=O	-5.7%	.	.	.
O=C(Cn1cnc2sc(-c3ccccc3)cc2c1=O)NCCc1ccccc1	2.1%	2.7%	-3.1%	28.2µM*
CC1(c2ccccc2)NC(=O)N(CC(=O)N2CCN(S(=O)(=O)c3c(F)cccc3F)CC2)C1=O (stereo not drawn)	1.4%	.	.	.
O=C(NC1CCCCCCC1)c1ccc(Br)cc1	-44.3%	.	.	.
O=C(Nc1ccc(NC(=O)c2ccco2)cc1)c1ccc2c(c1)OCCO2	3.4%	4.3%[46 µM]	-8.3%	5.7%
SMILES	TCR activator	Lamin A splicing	Luc counter	IMPase Li inh
COC(=O)c1cc2c(C)cc3ccc(C)cn3c-2c1C(=O)OC	-37.4%	-0.9%	-5.0%	10µM*
Cc1ccc(S(=O)(=O)CCSc2n[nH]c(=O)n2-c2ccc3c(c2)OCCO3)cc1	7.2%	.	.	.
O=C(COc1cc2oc(=O)c3c(c2cc1Cl)CCC3)N1C[C@H]2C[C@@H](C1)c1cccc(=O)n1C2	-3.2%	.	.	.
Cn1cccc1/C=C1\CCc2ccccc2C1=O	2.8%	.	10µM*	0.0%
CSc1nnc2c(n1)OC(c1ccccn1)N(C(C)=O)c1ccccc1-2 (stereo not drawn)	4.2%	-1.7%[46 µM]	1.5%	0.3%
CCc1cc2cc3c(cc2nc1SCC(=O)Nc1nnc(C)s1)OCCO3	-9.7%	-0.7%	1.0%	12.6µM*
CC(C)[C@@H](CC(=O)N[C@@H]1CCNC[C@H]1C(=O)N[C@H](CC(=O)N[C@@H](CCC(=O)O)CC(=O)O)Cc1c[nH]c2ccccc12)NC(=O)C[C@H](CO)NC(=O)[C@@H]1CCCC[C@H]1N	.	.	-1.2%	1.8%
N#CC(=C=[N-])C1=C(C#N)C(c2ccccc2F)C([n+]2ccccc2)C(O)(C2CC2)N1 (stereo not drawn)	-11.5%	?	-4.7%	12.6µM*
Cc1nc(SC2CCOC2=O)c2c(C)c(C)sc2n1 (stereo not drawn)	-10.4%	6.1%[0.0737 µM]	-1.9%	7.08µM*
Cc1ccc(-n2c(C)nc3oc4ccccc4c(=O)c3c2=O)cc1	5.4%	-10.3%	0.0%	6.31µM*
COc1cc2c(C)nc3c(c(C)nn3-c3ccccc3)c2cc1OC	-6.2%	.	1.1%	11.2µM*
O=C(Nc1nnc(C2CC2)s1)c1cc2c(s1)CCCCCC2	.	10.6%	-7.1%	10µM*
